# Assay outcomes as filed in PubChem.
# Most compounds without a hit are left out; they make up all but 2.4% or so of the library.
# TMEM16A inh: TMEM16A chloride channel inhibitors, primary screen, cell-based, HTS. HEK293 TMEM16A/YFP iodide influx fluorescence, ionomycin. normalized B-score (activity score, 25-100; higher = stronger inhibition) at 10 µM. 310,000 compounds, 1.2% hits;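 active means ratio plate-corrected score three or more library SD toward inhibition, starting fluorescence score within five deviations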;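 further: score derived from kinetic fluorescence span divided by baseline fluorescence per well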
# Target sequence (Q8BHY3 whole entry, looked up): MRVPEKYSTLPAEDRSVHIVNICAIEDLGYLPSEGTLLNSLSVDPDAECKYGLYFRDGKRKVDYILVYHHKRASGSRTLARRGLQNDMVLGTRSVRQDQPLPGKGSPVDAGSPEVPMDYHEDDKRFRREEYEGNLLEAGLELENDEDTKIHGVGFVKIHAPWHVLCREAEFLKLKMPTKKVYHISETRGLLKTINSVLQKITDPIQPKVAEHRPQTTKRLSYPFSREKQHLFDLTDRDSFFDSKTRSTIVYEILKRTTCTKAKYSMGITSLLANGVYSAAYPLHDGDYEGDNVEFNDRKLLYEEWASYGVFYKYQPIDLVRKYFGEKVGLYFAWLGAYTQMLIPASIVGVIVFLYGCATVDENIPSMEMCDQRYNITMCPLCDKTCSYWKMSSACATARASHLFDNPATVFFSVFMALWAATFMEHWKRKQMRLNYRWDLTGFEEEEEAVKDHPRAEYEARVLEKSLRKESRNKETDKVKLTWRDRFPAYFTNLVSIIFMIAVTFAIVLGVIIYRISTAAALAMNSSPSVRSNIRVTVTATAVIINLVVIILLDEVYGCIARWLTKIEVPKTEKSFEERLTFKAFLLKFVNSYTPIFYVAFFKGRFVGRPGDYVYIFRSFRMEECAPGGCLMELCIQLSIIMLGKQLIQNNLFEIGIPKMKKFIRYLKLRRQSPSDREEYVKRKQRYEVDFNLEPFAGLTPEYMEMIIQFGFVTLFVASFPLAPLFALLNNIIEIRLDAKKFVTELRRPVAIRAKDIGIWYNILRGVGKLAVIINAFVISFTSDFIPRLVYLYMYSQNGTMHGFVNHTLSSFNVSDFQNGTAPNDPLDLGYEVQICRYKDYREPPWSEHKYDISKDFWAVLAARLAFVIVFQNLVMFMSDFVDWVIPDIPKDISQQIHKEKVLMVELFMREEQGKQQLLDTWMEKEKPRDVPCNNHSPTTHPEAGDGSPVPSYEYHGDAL
# Cardiac RTF inh: cardiac RTF calcium sensitivity inhibitors, primary screen, biochemical, IANBD-TnC fluorescence, EC70 calcium | Troponin I, cardiac muscle (Homo sapiens) + Troponin T, cardiac muscle (Homo sapiens) + … | IANBD-labeled cardiac RTF, Ca2+ fluorescence | inhibition, % at 7.15 µM | 340,000 compounds, 0.12% hits | AID 493244, 2011;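 active means inhibition above the mean inhibition of all tested compounds plus 3 SD, cut at about 17% in these data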;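 further: assay run at fixed EC70 calcium of 1.6 mM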
# TMEM16A act: TMEM16A chloride channel activators or potentiators, primary screen, cell-based, HTS | Anoctamin-1 (Mus musculus), Q8BHY3 | HEK293 TMEM16A/YFP-H148Q/I152L, iodide quench fluorescence; hits give low values | B-score at 10 µM | 340,000 compounds, 0.3% hits | AID 623877, 2012;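 active means fluorescence-ratio B-score plate-corrected deviation score at least 3 library SD below zero, with starting fluorescence score within 5 deviations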;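 further: channel opened by trigger with iodide after compound preincubation; score built on the fluorescence ratio of max minus min over baseline; more negative score means more quench and so TMEM16A activation or potentiation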
# CRFBP-R2 agonist: agonists of CRF-BP/CRF-R2 complex, primary screen, cell-based, HEK293, calcium dye fluorescence, uHTS; CRF-binding protein / CRF receptor 2 complex (human); calcium dye fluorescence (FLIPR); percent of saturating CRF peptide response; activation, % at 13.2 µM; 350,000 compounds, 0.46% hits;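 active means activation of at least 50%, plus an integration ratio under a set limit after plate pattern correction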;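 further: plate controls were neutral control wells without compound for no effect and CRF at EC100 for full effect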
# cardiac RTF act: cardiac RTF calcium sensitivity activators, primary screen, biochemical, IANBD-TnC fluorescence, EC20 calcium; Troponin I, cardiac muscle (Homo sapiens) + Troponin T, cardiac muscle (Homo sapiens) + …; IANBD-labeled TnC RTF fluorescence at EC20 calcium; 0% EC20 calcium, 100% full calcium; activation, % at 7.2 µM; 340,000 compounds, 0.24% hits; AID 493008, 2010;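 active means activation above the mean over all tested compounds plus 3 SD, cut at about 30% in these data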;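 further: rise in fluorescence read as greater calcium sensitivity of cardiac thin filaments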
# CRFR2-BP antag: antagonists of CRF-BP/CRF-R2 complex, primary screen, cell-based, HEK293, calcium dye fluorescence, uHTS. 350,000 compounds, 0.59% hits. CRF-induced calcium fluorescence. inhibition, % at 11.8 µM;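 active means inhibition of the ligand-induced calcium signal above about 50% at the single tested concentration, limit read from the data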
# The depositor's hits bear a star; i = inactive; . = not tested or not shown.
SMILES,TMEM16A inh,Cardiac RTF inh,TMEM16A act,CRFBP-R2 agonist,cardiac RTF act,CRFR2-BP antag
COc1cc(NC(=O)C(C)Oc2ccccc2)c(OC)cc1NC(=O)c1ccccc1 (stereo not drawn),i,0,i,4,-2,-6
COc1ccc(N=C2SC(CC(=O)Nc3ccccc3)C(=O)N2Cc2ccccn2)cc1 (stereo not drawn),i,-1,-5.8*,0,-2,-15
Nc1nn2c(C(F)(F)F)cc(=O)[nH]c2c1N=Nc1cccc(F)c1,i,8,i,-7,1,87*
CC1CCCCC12NC(=O)N(CC(=O)N1CCc3ccccc3C1)C2=O (stereo not drawn),.,0,i,4,-6,-9
CNC(=O)C1CCN(S(=O)(=O)c2c(C)noc2/C=C/c2ccc(OC)cc2)CC1,i,-5,i,54*,6,-54
COc1cc(-c2nnc(SCC(=O)c3ccccc3)o2)cc(OC)c1OC,i,-5,i,-2,5,-23
CCOc1ccc(NC(=O)c2ccccc2NS(=O)(=O)c2ccc(F)cc2)c([N+](=O)[O-])c1,25*,-7,i,13,0,30
COc1ccc(CCNC(N)=S)cc1OC,i,-6,i,-2,-1,63*
Cn1c(CN2CCCCC2)nc2cc(NS(=O)(=O)c3ccc(Cl)cc3)ccc21,i,-8,i,86*,5,-73
COc1cc2c(cc1OC)-c1cc(Nc3ccc(C(=O)O)cc3)nc(=O)n1CC2,i,1,i,0,0,117*
O=C(Cn1nc(-c2ccc(Cl)cc2)ccc1=O)NCC1CCCO1 (stereo not drawn),i,-5,-17*,0,3,20
COC(=O)c1sccc1NC(=O)CC1NCCNC1=O (stereo not drawn),i,-13,i,2,1,-5
Cc1ccc(NC(=O)CC(C)c2ccccc2)cc1S(=O)(=O)N1CCOCC1 (stereo not drawn),.,-5,i,-3,1,0
CCCn1c(=O)c2[nH]c(-c3ccc(S(=O)(=O)O)cc3)nc2n(CCC)c1=O,i,-4,i,-3,-1,-1
CCOC(=O)C1CCN(S(=O)(=O)c2ccc(C)cc2)CC1,i,-2,i,0,-2,2
Cc1ccc(S(=O)(=O)NCc2ccncc2)cc1C,i,11,i,6,3,6
COC(=O)C1=C(CSc2nccn2C)NC(=O)NC1c1cc(C)ccc1C (stereo not drawn),i,-2,i,-1,0,3
Cc1nn(C(=O)c2cccnc2)c(C)c1Sc1ccc(Br)cc1,25*,14,i,-2,4,-28
CCC[N+](CC#CCO)(CC#Cc1ccccc1)CCC,i,-11,i,1,6,8
C#CC(C)(CC)NC(=O)Cn1nnc(-c2ccc(S(C)(=O)=O)cc2)n1 (stereo not drawn),i,-6,i,0,1,21
Fc1ccc(N2CCN(Cc3nnc(-c4ccccc4)o3)CC2)cc1,i,-7,i,-2,3,-8
CCN(CC)CCCNc1ccc(-c2nnc(-c3ccc(OCC(C)C)cc3)o2)cn1,i,14,-5.6*,-1,4,22
c1ccc2c(c1)CCN2CCN1CCc2ccccc21,i,-2,-17*,1,1,1
Cc1cccc(-c2sc(Nc3ccccc3)n[n+]2-c2ccc(F)cc2)c1,i,-11,i,-3,4,2
CCOC(=O)/C(C#N)=C(C)/C=C1\Sc2ccccc2N1CC,i,-2,i,122*,169*,-156
O=C1OCCC1Sc1nnc(-c2ccc(Cl)cc2Cl)o1 (stereo not drawn),25*,-1,i,-2,6,45
O=C1/C(=C\c2c(NCCOCCO)nc3ccccn3c2=O)SC(=S)N1Cc1ccco1,i,-59,i,102*,40*,-97
